HepG2 viability: qHTS for Inhibitors of TGF-b: Cytotox Counterscreen | 0.76% of 410,000 active | HepG2 CAGA-GFP viability, ATP luminescence, 18 h | AID 588856, 2011 | Potency, µM (top dose mostly 46.1 µM), actives largely listed as cytotoxic
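HepG2 CAGA-GFP cells (1000/well, DMEM with 1% FBS) received compound, then TGF-beta at 500 pg/mL final, and were incubated 18 hours at 37 degrees C. Viability was read by CellTiter-Glo luminescence. Media-only wells were set as complete cell-killing and DMSO as no toxicity.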
TDP1 inh: qHTS Assay for Inhibitors of Tyrosyl-DNA Phosphodiesterase (TDP1) | Potency, µM (highest dose often 130 µM), actives largely listed as inhibitors | recombinant TDP1, AlphaScreen DNA substrate cleavage | 0.28% of 350,000 active; also: nearly all actives have a fitted effect of over 40% in size
Target sequence (Q9NUW8 whole entry, looked up): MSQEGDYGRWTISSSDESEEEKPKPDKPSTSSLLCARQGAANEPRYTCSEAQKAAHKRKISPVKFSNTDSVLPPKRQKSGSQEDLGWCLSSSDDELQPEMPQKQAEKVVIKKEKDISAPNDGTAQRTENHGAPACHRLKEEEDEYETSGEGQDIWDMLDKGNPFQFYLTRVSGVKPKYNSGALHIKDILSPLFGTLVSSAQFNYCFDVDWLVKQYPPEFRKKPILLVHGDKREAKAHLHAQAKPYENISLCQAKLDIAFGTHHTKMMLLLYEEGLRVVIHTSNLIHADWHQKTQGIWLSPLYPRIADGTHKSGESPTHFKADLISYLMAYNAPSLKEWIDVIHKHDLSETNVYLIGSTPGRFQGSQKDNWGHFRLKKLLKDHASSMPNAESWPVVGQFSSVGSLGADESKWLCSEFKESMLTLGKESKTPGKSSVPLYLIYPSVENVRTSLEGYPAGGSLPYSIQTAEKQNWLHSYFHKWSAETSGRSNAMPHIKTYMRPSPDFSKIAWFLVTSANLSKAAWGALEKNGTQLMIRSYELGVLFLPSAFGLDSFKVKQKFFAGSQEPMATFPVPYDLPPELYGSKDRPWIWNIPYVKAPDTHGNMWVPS
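Enzyme-compound mixtures sat 15 min at room temperature, followed by a 5 min reaction with 15 nM final substrate and 10 min with AlphaScreen beads. Recombinant human Tdp1 was used at 1 nM final.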
IL-1B inflam inh: qHTS for Inhibitors of Inflammasome Signaling: IL-1-beta AlphaLISA Primary Screen | 4.7% of 360,000 active | THP-1 LPS/ATP IL-1B secretion, AlphaLISA, 16 h; hits give low values | activity change, % at 57.5 µM; in the data active = activity change below about -50%; inconclusive = mostly about -30% to -49%
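THP-1 cells pretreated 1 hr with compounds (up to 57.5 uM final), then stimulated with LPS (250 ng/mL final) plus ATP (1.25 mM final); secreted IL-1B measured by AlphaLISA after 16 hr, decreased signal indicating inhibition.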
TGFb inhibitor: qHTS for Inhibitors of TGF-b; Potency, µM (titrated, usually from 46.1 µM), hits mostly inhibitors; HepG2 CAGA-GFP TGF-b/SMAD3 reporter, GFP fluorescence, 18 h; TGF-beta stimulated, 500 pg/mL final; 1.2% of 410,000 active; also: nearly all actives have a fitted effect of over 65% in size
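Smad-responsive CAGA-GFP expression was quantified in HEPG2 cells exposed to compounds and 500 pg/mL final TGF-beta for 18 h at 37 degrees C; unstimulated wells defined full inhibition.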
DT40 TDP1 no CPT: qHTS for Inhibitors of human tyrosyl-DNA phosphodiesterase 1 (TDP1): qHTS in cells in absence of CPT; DT40 Tdp1-/- hTDP1 cells, no CPT, ATP luminescence, 48 h; Potency, µM (top dose mostly 46.2 µM), hits mostly inhibitors; 15% of 420,000 active; AID 686978, 2013; also: nearly all actives have a fitted effect of over 55% in size
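Growth kinetics read by CellTiter-Glo luminescence after ≥48 hr at 37 °C. Cells: DT40 Tdp1-/- stably carrying human TDP1, 400 per well, compound exposure in the absence of CPT (DMSO vehicle).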
TDP1 cell CPT: qHTS for Inhibitors of human tyrosyl-DNA phosphodiesterase 1 (TDP1): qHTS in cells in presence of CPT | chicken DT40 Tdp1-/-;hTDP1 cells + 20 nM CPT, ATP luminescence, 48 h | Potency, µM (highest dose often 46.2 µM), most hits filed as inhibitors | 12% of 420,000 active | AID 686979, 2013; also: nearly all actives have a fitted effect of over 55% in size
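Cell growth measured by CellTiter-Glo luminescence after a minimum 48 h, 37 C compound exposure with 20 nM CPT in Tdp1-knockout DT40 cells stably expressing hTDP1, seeded 400/well; qHTS titration format.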
Hits are given with their value; – = inactive; ? = inconclusive; · = not tested or not shown. In the library only some 19% were active in any assay of this set; here they are far more common. Unless noted, calls follow the shape of the dose curve; as a rule, active = well fitted curve in the direction sought with a large enough effect; inconclusive = small, poorly fitted or top-dose-only effect, or another doubt; inactive = no such curve, though single readings can be large; an effect the other way counts as inactive or inconclusive.

SMILES | HepG2 viability | TDP1 inh | IL-1B inflam inh | TGFb inhibitor | DT40 TDP1 no CPT | TDP1 cell CPT
CC1=C(C(=O)Nc2ccc(C)cc2Cl)C2(CCCCC2)OC1=O | – | – | · | · | 16µM | ?
O=C(CSc1c(Cl)cccc1Cl)N1CCC(c2nc3ccccc3s2)CC1 | – | – | – | – | 21µM | ?
Cc1ccc(NC(=O)COC(=O)c2ccc3c(c2)OCCO3)cc1 | – | – | – | – | – | –
O=C(CN1CCN(S(=O)(=O)c2cccs2)CC1)N1CCCCC1 | – | – | – | – | – | –
CC(=O)Nc1ccc(S(=O)(=O)NC2CCCCCC2)cc1 | – | – | – | – | ? | ?
NC(=O)CC(NC(=O)Cc1ccc(Br)cc1)c1ccc(N2CCc3ccccc3C2)c([N+](=O)[O-])c1 (centres undefined) | – | · | – | – | ? | ?
CCOC(=O)c1c(-c2ccc(C)cc2)csc1NC(=O)/C(C#N)=C/c1ccc(O)c(OC)c1 | – | – | – | – | 14.6µM | ?
CCC1CCCCN1C(=O)CCNC(=O)Cn1cnc2ccccc2c1=O (centres undefined) | – | – | – | – | – | –
CCCc1cc(=O)oc2c(CNc3ccc(OCC)cc3)c(O)ccc12 | – | · | – | – | ? | 11.6µM
Cc1cc(C(=O)CSc2ccc(F)cc2)cc(C)c1OC(=S)N(C)C | – | – | – | – | ? | ?
COc1cc(NC(=O)c2ccc(NC(=O)N3CCSc4ncccc43)cc2)cc(OC)c1 | – | – | · | – | 13µM | 15µM
Cc1ccccc1CN1C(=O)c2ccccc2Sc2ccc(C(=O)NCCc3ccccc3)cc21 | – | – | · | ? | 20.6µM | 16.4µM
Cc1ccc(N2CCN(C(=O)c3ccc(Nc4nc5ccccc5n5nnnc45)cc3)CC2)c(C)c1 | – | – | · | – | – | –
Cc1cccc(CN2CCC(CNC(=O)CSc3cc(=O)n(C)c4cc(Cl)ccc34)CC2)c1 | – | · | – | – | – | –
CCN(CC)S(=O)(=O)c1ccc2oc(SCc3ccc(F)cc3)nc2c1 | – | – | – | – | 21µM | ?
CCN(Cc1cc(=O)n2cc(Cl)c(C)c(Cl)c2n1)Cc1nc2ccccc2c(=O)[nH]1 | – | – | – | – | 18µM | –
CNC(=S)N1N=C(c2ccc(Br)cc2)CC1c1ccc(Br)cc1 (centres undefined) | – | – | ? | – | 12µM | 15µM
CCOC(=O)c1ccc(NC(=O)c2csnn2)cc1 | – | – | · | – | – | –
CC(=O)Nc1ccc(Nc2c3c4c(cccc4n(C)c2=O)C(=O)c2ccccc2-3)cc1 | – | – | – | – | ? | ?
Cc1ccc(OCC(=O)N(C)CC(=O)Nc2ccccc2Cl)c([N+](=O)[O-])n1 | – | – | – | – | – | –
Cn1c(CN2CCCC2)nc2cc(NC(=O)COc3ccc(Cl)cc3)ccc21 | – | – | -68 | ? | ? | ?
CC(C)C[C@H]1CN=C(Nc2ccccc2)N1CCC(C)c1ccccc1 (some centres undefined) | – | – | ? | ? | ? | ?
C=CCn1c(-c2oc3nc(-c4ccccc4)cc(-c4ccccc4)c3c2N)n[nH]c1=S | – | – | – | – | ? | ?
O=C(NCCO)C(=O)c1c(-c2ccccc2)cc2ccccn12 | – | – | – | – | – | –
O=c1oc2ccccc2c(Nc2cc3ccccc3cc2O)c1[N+](=O)[O-] | – | – | – | ? | 5.8µM | 5.8µM
CC(C)(C)NC(=O)CSc1nc2ccc(NC(=O)CSc3nnc(N)s3)cc2s1 | – | – | – | – | 9.2µM | 20.6µM
CCC1CN(S(=O)(=O)c2cc(-c3cc(C)no3)ccc2C)c2cc(Cl)ccc2O1 (centres undefined) | – | – | · | – | 23µM | 13µM

Screens (PubChem BioAssay)
